Assay outcomes: PubChem BioAssay, National Center for Advancing Translational Sciences (NCATS)
The list is not random: actives were taken first. Their share in the collection is about 4.6%.
D1 antag = human D1 dopamine receptor antagonism. activity change, negative = inhibition, % at 10 µM. HEK293 TREx D1 cells, calcium flux, dopamine EC80; stronger effect = lower value. 360,000 compounds, 3.2% hits; in the data active means activity change below about -30%; further: on the % scale 0 is the no-effect control and ±100 the full control effect
Target sequence (P21728 whole entry, looked up): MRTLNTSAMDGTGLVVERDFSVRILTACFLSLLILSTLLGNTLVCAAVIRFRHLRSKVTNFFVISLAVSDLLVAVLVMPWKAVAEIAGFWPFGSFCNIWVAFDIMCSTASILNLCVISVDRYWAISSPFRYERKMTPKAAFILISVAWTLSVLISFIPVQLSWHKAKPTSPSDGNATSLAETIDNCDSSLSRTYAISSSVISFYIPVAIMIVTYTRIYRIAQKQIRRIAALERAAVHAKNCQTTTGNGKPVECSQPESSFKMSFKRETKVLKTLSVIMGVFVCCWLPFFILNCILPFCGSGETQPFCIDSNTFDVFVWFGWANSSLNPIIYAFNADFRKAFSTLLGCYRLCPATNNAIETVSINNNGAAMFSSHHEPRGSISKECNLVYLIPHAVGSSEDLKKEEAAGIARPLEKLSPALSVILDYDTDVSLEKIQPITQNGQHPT
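Cells carrying a force-coupled, tetracycline-inducible human D1 receptor report calcium flux. Each well gets a 10 s baseline, compound with 180 s monitoring, then an EC80 dopamine stimulus with a second 180 s kinetic read.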
D1 ag = agonists of human D1 dopamine receptor; activation, % at 2 µM; HEK293 T-REx D1 cells, calcium flux, agonist mode; 360,000 compounds, 1% hits; P21728; further: 0% is about no effect
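Agonism was scored from calcium flux recorded over 180 s (1 read/s) after pintool compound addition, following a 10-cycle baseline. Cells were inducible force-coupled HEK293 TREx D1, plated overnight at 30 C and loaded with no-wash calcium dye.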
D1 potentiator = human D1 dopamine receptor positive modulation; P21728; HEK293 TREx D1 cells, calcium flux, dopamine EC20 potentiation; potentiation, % at 10 µM; 360,000 compounds, 0.036% hits; in the data active means potentiation above about 30%; further: 0% is about no effect
TRHR agonist = activates the human TRH receptor; 360,000 compounds, 0.18% hits; TRHR cells, calcium flux fluo-8, FDSS agonist mode; activation, % at 2 µM; further: 0% is about no effect
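TRHR-expressing cells, plated overnight in medium with 10% serum, were loaded with fluo-8 calcium dye at room temperature. After a 10 s baseline, library compound was pin-added and calcium release was recorded kinetically (ex 480/em 530) as agonist response.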
TRHR PAM = allosteric enhancers of human TRH receptor; 360,000 compounds, 0.66% hits; TRHR cells, fluo-8 calcium fluorescence, EC20 TRH enhancement; P34981; enhancement, % at 2 µM; in the data active means enhancement above about 30%; further: 0% is about no effect
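TRHR-expressing cells loaded with fluo-8 calcium dye were read kinetically (ex 480/em 530) during compound addition, then stimulated with an EC20 of TRH (10 nM final). Enhancement of the Gq-mediated intracellular calcium response was scored.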
An asterisk follows results filed as active; ! = not confirmed by another sample. Unless noted, no stated cut-off is given here; in the data, active means activation above about 30%; inactive means the rest.

How did Cc1cccc(OC(=O)CSc2nnc(-c3ccc4c(c3)OCO4)o2)c1C do in these assays?
D1 antag: 4; D1 ag: 1; D1 potentiator: -1; TRHR agonist: 0; TRHR PAM: 0

What do the screens show for `CCN(C(=O)CSc1nc2ccccc2[nH]1)c1ccccc1`?
D1 antag: -3; D1 ag: 6; D1 potentiator: -6; TRHR agonist: 0; TRHR PAM: -3

What do the screens show for `N=C1/C(=C/c2coc3ccccc3c2=O)C(=O)N=C2SC(c3ccco3)=NN12`?
D1 antag: 6; D1 ag: 16; D1 potentiator: 9; TRHR agonist: 6; TRHR PAM: -2

What do the screens show for `O=C(Nc1ccc(C(=O)Oc2ccccc2)c(O)c1)c1ccco1`?
D1 antag: -36*; D1 ag: 12; D1 potentiator: -2; TRHR agonist: 0; TRHR PAM: 2

How did COc1ccc(CC(=O)NCc2ccc3c(c2)CCN3C(=O)c2ccccc2)cc1OC do in these assays?
D1 antag: -5; D1 ag: 0; D1 potentiator: -4; TRHR agonist: -1; TRHR PAM: 1

Results for O=C(/C=C/c1ccccc1)N1c2ccccc2Sc2ccc(C(F)(F)F)cc21 ?
D1 antag: 8; D1 ag: 3; D1 potentiator: 4; TRHR agonist: 1; TRHR PAM: -3

What do the screens show for `Cc1ccccc1OC(C)C(=O)N1CCC(Cc2ccccc2)CC1` (configuration not stated)?
D1 antag: -47*; D1 ag: 13; D1 potentiator: -2; TRHR agonist: 0; TRHR PAM: -5

Results for Cc1ccc(CCNC(=O)c2cnc3c(C)cccn3c2=O)cc1 ?
D1 antag: 1; D1 ag: 0; D1 potentiator: 0; TRHR agonist: 1; TRHR PAM: 4

What do the screens show for `COc1cc(NC(=O)CNS(=O)(=O)c2cccs2)cc(OC)c1OC`?
D1 antag: 12; D1 ag: 1; D1 potentiator: -3; TRHR agonist: 1; TRHR PAM: 0

What do the screens show for `CC1CCN(c2nc3ccc(C(=O)N4CCN(Cc5ccc6c(c5)OCO6)CC4)cc3s2)CC1`?
D1 antag: -31*; D1 ag: 3; TRHR agonist: -1; TRHR PAM: 5

Results for Cc1nn2c(=O)cc(COC(=O)c3ccc(NC(=O)c4cccs4)cc3)nc2s1 ?
D1 antag: 11; D1 ag: 2; D1 potentiator: 0; TRHR agonist: -1; TRHR PAM: 2

Results for CC[n+]1c(/C=C/C=C/N(C(C)=O)c2ccccc2)sc2cc(OC)ccc21 ?
D1 antag: -7; D1 ag: 56*; D1 potentiator: -7; TRHR agonist: 23; TRHR PAM: 3

Results for Cc1ccc(Cc2cnc(NC(=O)c3ccco3)s2)cc1 ?
D1 ag: 2; D1 potentiator: -2; TRHR agonist: 2; TRHR PAM: 11

Results for COc1ccc([N+](=O)[O-])cc1NC(=O)Nc1cccc(Cl)c1 ?
D1 antag: -41*; D1 ag: 5; D1 potentiator: -3; TRHR agonist: 0; TRHR PAM: -2

Results for COC(=O)c1ccc2c(=O)n(CCCCCC(=O)N3CCN(c4ccccc4)CC3)c(=O)[nH]c2c1 ?
D1 antag: -36*; D1 ag: 6; D1 potentiator: -6; TRHR agonist: 0; TRHR PAM: -4

What do the screens show for `O=C(CNCCO)N1N=C(c2cccs2)CC1c1cccs1` (configuration not stated)?
D1 antag: -5; D1 ag: 3; D1 potentiator: 5; TRHR agonist: 0; TRHR PAM: -1

Results for COc1ccc(C)cc1NC(=O)C(=O)NCC(c1cccnc1)N1CCN(c2ccccc2F)CC1 (configuration not stated) ?
D1 antag: -34*; D1 ag: 3; D1 potentiator: -2; TRHR agonist: 0; TRHR PAM: -3

Results for O=C(NCCCn1ccnc1)c1cccc(S(=O)(=O)Nc2ccc(Br)cc2)c1 ?
D1 antag: 7; D1 ag: 51*; D1 potentiator: 5; TRHR agonist: 0; TRHR PAM: 36*

How did CCCCN1C2CCCC1CC(NC(=O)c1cccc(Cl)c1)C2 (configuration not stated) do in these assays?
D1 antag: -35*; D1 ag: 1; D1 potentiator: -3; TRHR agonist: 1; TRHR PAM: 4
